For 20 molecules, outcome and Potency results are on record in PubChem BioAssay (NCATS).

Structures are written as SMILES. Results filed as inconclusive are left out. Active and inactive are the calls of the source. Unless noted, the call rests on the fitted dose curve; in most records, active means well fitted curve in the direction sought with a large enough effect; inconclusive means small, poorly fitted or top-dose-only effect, or another doubt; inactive means no such curve, though single readings can be large; an effect the other way counts as inactive or inconclusive.

The target in assay [1] is ATP-dependent 6-phosphofructokinase (Trypanosoma brucei brucei) (UniProt O15648). The experiment in a line: qHTS Assay to Find Inhibitors of T. brucei phosphofructokinase: hit validation (AID 492961).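 Further: luminescence reports ADP formed as PFK phosphorylates fructose-6-phosphate with ATP.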 In a few lines:
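In this biochemical qHTS validation, titrated compounds were tested against 1.25 nM PFK with 0.1 mM ATP and 0.5 mM F6P. Percent activity came from controls lacking or containing enzyme.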
On the technique in general: In qHTS, concentration-response curves come from the screen itself.

The test system of assay [2] is 7G8. The experiment in a line: qHTS profiling for inhibitors of Plasmodium falciparum proliferation (AID 504749). Further: nearly all actives have a fitted effect of over 60% in size. Further: potency means the concentration at half of the fitted maximal effect. The conditions noted are these: P. falciparum in erythrocytes, SYBR Green DNA, 72 h; series mostly up to 12.8 µM. In a few lines:
(§1)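 SYBR Green fluorescence of parasite DNA, read after lysis and overnight dark incubation, measured growth over 72 h in erythrocyte culture at 0.3% parasitemia and 2.5% hematocrit. Data normalised to DMSO and 0.29 uM artemisinin, with plate-drift correction.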

For assay [3], the system named is AA1029. Described as above. The note with it: P. falciparum in erythrocytes, SYBR Green DNA, 72 h; series mostly up to 12.8 µM. In short, it runs like this: as §1
Assay [4] deals with CP194. The assay is described as above. The conditions noted are these: P. falciparum in erythrocytes, SYBR Green DNA, 72 h; series mostly up to 12.8 µM. In a few lines:
as §1

Assay [5] has as its system CP203. The description is as above. The conditions noted are these: P. falciparum in erythrocytes, SYBR Green DNA, 72 h; series mostly up to 12.8 µM. In short, it runs like this:
as §1

The test system of assay [6] is CP211. The assay is described as above. The conditions noted are these: P. falciparum in erythrocytes, SYBR Green DNA, 72 h; series mostly up to 12.8 µM. In a few lines: as §1
Assay [7] has as its system CP215. Described as above. The note with it: P. falciparum in erythrocytes, SYBR Green DNA, 72 h; series mostly up to 12.8 µM. In a few lines:
as §1

Assay [8] has as its system CP335. The description is as above. The conditions noted are these: P. falciparum in erythrocytes, SYBR Green DNA, 72 h; series mostly up to 12.8 µM. In short, it runs like this: as §1
The test system of assay [9] is DFO2036. The description is as above. The note with it: P. falciparum in erythrocytes, SYBR Green DNA, 72 h; series mostly up to 12.8 µM. In a few lines:
as §1

Assay [10] concerns DIV17. The description is as above. The conditions noted are these: P. falciparum in erythrocytes, SYBR Green DNA, 72 h; series mostly up to 12.8 µM. In a few lines: as §1
Assay [11] concerns GB4. The description is as above. The conditions noted are these: P. falciparum in erythrocytes, SYBR Green DNA, 72 h; series mostly up to 12.8 µM. In short, it runs like this:
as §1

Assay [12] has as its system P93_24. Described as above. The conditions noted are these: P. falciparum in erythrocytes, SYBR Green DNA, 72 h; series mostly up to 12.8 µM. In a few lines:
as §1

The subject of assay [13] is PC26. Described as above. The conditions noted are these: P. falciparum in erythrocytes, SYBR Green DNA, 72 h; series mostly up to 12.8 µM. In a few lines: as §1
The subject of assay [14] is TAB109. The assay is described as above. The conditions noted are these: P. falciparum in erythrocytes, SYBR Green DNA, 72 h; series mostly up to 12.8 µM. In short, it runs like this:
as §1

In assay [15] the target is Cytochrome P450 1A2 (Homo sapiens) (UniProt P05177). As to the kind of experiment: p450-cyp1a2 (AID 410; calls by dose curve; further: potency means the concentration at half of the fitted maximal effect). In short, it runs like this:
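O-Demethylation of luciferin 6' methyl ether by human CYP1A2 is monitored as luciferase luminescence. Substrate sits at Km (100uM); enzyme is 20nM. Values are scaled to 57 uM furafylline as maximal inhibition.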

Assay [16] concerns the target Cytochrome P450 3A4 (Homo sapiens) (UniProt P08684). As to the kind of experiment: qHTS Assay for Activators of Cytochrome P450 3A4 (AID 885). Further: nearly all actives have a fitted effect of over 65% in size. In a few lines: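 Activators are scored by enhanced luminescence from CYP3A4 conversion of luciferin-PPXE (25uM, equal to KM) to luciferin, after 60 min at RT with an NADPH-regenerating system.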
The target in assay [17] is Cytochrome P450 2C9 (Homo sapiens) (UniProt P11712). As to the kind of experiment: qHTS Assay for Inhibitors and Substrates of Cytochrome P450 2C9 (AID 883). Further: nearly all actives have a fitted effect of over 60% in size. Further: potency means the concentration at half of the fitted maximal effect. In short, it runs like this:
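Inhibition of CYP2C9 is scored as loss of luminescence, with 57uM sulphaphenazole defining 100% inhibition. Substrate Luciferin-H is used at 100uM, equal to its KM; enzyme at 10nM in 25mM KPO4, 60 min at 37C with NADPH regeneration.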

The target in assay [18] is Cytochrome P450 2D6 (Homo sapiens) (UniProt P10635). The experiment in a line: qHTS Assay for Inhibitors and Substrates of Cytochrome P450 2D6 (AID 891). Further: nearly all actives have a fitted effect of over 60% in size. Further: potency means the concentration at half of the fitted maximal effect. In short, it runs like this: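 Luminescent read-out of luciferin formed by 5 nM human CYP2D6 demethylating 30 uM Luciferin-ME EGE (Km level) over 60 min at room temperature after NADPH regeneration addition. Data normalized to full inhibition by 1.43 uM quinidine.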

The nature of assay [19]: Confirmation and Secondary Assay for Modulators of Hemoglobin Beta Chain Splicing at IVS2 654 locus (AID 910).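 Further: HeLa cells stably carrying EGFP split by mutant beta-globin IVS2-654 intron; per-well total GFP intensity by laser scanning cytometry after 2-day treatment.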 In a few lines:
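Readout: per-well total peak green fluorescence (488 nm ex, 500–520 nm em) from objects 5–250 µm, reflecting correct splicing of an EGFP-654 reporter. Compounds were applied for 2 days at 37 °C to overnight-plated HeLa EGFP-654 cells; controls were DMSO and 500 nM IVS2-654 PNA.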

The nature of assay [20]: Confirmation and Secondary Assay for Modulators of Hemoglobin Beta Chain Splicing at IVS2 705 locus (AID 930).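 Further: HeLa cells stably expressing the EGFP-705 splicing reporter; GFP fluorescence per well restored by corrected splicing of the IVS2-705 intron in EGFP.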 In a few lines:
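Splice-correction reporter: EGFP cDNA split by beta-globin intron 2 bearing the 705 mutation, stably in HeLa. Compound incubation 2 days, 37C; fluorescent objects 5-250 µm summed per well.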

Cytochrome P450 2D6 (Homo sapiens), sequence (P10635 whole entry, looked up): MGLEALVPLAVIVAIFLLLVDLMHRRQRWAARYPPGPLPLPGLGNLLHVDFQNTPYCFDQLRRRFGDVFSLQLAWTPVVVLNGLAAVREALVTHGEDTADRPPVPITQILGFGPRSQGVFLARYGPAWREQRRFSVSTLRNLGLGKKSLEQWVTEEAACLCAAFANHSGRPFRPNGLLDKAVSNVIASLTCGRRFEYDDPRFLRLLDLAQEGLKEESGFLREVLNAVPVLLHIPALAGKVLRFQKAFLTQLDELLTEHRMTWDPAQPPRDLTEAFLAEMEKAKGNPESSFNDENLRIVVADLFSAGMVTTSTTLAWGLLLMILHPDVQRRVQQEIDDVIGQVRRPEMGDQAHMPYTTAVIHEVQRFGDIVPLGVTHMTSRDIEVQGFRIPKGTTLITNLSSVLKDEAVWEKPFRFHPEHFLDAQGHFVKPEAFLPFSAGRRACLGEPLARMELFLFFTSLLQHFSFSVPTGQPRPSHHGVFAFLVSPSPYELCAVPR
ATP-dependent 6-phosphofructokinase (Trypanosoma brucei brucei), sequence (O15648 whole entry, looked up): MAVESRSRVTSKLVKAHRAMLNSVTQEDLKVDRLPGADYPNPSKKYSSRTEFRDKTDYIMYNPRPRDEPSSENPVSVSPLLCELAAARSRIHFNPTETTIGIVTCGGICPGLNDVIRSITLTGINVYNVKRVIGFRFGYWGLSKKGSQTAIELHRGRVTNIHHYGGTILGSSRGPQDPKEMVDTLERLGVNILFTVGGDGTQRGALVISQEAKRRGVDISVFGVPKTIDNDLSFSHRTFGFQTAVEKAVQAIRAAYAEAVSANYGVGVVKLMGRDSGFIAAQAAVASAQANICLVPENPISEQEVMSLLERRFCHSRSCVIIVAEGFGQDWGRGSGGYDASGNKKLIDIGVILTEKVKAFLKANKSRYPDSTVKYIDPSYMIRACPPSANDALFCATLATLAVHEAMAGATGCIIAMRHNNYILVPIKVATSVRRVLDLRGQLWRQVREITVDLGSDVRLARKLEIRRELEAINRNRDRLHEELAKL
Cytochrome P450 3A4 (Homo sapiens), sequence (P08684 whole entry, looked up): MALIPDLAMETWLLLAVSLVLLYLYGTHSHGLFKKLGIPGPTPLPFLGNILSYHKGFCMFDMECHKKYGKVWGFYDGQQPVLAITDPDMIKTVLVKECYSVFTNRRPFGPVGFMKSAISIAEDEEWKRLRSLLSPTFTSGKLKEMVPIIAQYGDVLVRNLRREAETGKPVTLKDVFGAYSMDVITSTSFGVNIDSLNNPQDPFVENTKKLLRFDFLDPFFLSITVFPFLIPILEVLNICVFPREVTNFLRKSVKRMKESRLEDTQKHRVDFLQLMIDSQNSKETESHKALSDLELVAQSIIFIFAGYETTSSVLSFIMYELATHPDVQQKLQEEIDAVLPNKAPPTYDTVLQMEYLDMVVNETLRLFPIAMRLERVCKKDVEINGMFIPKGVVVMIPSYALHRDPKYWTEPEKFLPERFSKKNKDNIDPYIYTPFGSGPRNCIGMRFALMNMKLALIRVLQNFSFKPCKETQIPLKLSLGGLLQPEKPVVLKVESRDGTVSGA
Cytochrome P450 1A2 (Homo sapiens), sequence (P05177 whole entry, looked up): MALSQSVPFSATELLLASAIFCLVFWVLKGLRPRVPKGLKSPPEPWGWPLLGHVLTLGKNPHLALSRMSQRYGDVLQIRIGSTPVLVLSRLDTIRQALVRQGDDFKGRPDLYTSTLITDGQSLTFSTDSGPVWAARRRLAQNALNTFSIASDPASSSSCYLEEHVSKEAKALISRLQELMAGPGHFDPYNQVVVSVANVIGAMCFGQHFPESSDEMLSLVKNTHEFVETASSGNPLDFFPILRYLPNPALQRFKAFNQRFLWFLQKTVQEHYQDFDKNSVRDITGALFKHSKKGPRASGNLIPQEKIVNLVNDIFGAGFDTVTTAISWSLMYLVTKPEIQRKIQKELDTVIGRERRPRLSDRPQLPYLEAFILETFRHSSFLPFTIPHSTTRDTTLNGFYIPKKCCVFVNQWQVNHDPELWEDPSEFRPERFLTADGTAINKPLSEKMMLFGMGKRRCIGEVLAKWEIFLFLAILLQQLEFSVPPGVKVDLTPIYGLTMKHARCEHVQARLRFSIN
Cytochrome P450 2C9 (Homo sapiens), sequence (P11712 whole entry, looked up): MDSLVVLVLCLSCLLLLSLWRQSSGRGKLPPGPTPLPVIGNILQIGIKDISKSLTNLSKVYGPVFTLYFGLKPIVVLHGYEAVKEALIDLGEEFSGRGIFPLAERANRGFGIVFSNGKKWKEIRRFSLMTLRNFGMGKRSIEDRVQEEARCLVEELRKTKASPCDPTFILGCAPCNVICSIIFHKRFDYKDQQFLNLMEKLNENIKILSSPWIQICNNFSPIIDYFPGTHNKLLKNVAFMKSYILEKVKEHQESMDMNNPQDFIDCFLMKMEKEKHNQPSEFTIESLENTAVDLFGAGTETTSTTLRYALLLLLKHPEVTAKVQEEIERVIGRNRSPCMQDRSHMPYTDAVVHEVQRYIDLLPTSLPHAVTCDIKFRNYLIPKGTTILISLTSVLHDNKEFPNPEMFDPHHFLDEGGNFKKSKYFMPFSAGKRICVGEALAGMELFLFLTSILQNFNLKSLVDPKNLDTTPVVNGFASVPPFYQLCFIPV

For `CC(C)(C)NC[C@H](O)COc1cccc2c1C[C@@H](O)[C@@H](O)C2`, in assay [1], the molecule was called inactive. Besides, the Potency result in assay [2], in assay [3], in [4], in assay [5], in assay [6] and in assay [7] was “inactive” throughout. Moreover, the Potency result in [8], in assay [9], in assay [10], in [11], in assay [12] and in [13] was “inactive” throughout. Moreover, the Potency result in assay [14] was “inactive”.

`CCOC(=O)O[C@]1(C(=O)COC(=O)CC)CC[C@@H]2[C@@H]3CCC4=CC(=O)C=C[C@@]4(C)[C@H]3[C@H](O)C[C@]21C`: the Potency entry in [15], in assay [16], in assay [2], in [3], in assay [4] and in assay [5] was “inactive” throughout. Also, the Potency result in assay [6], in assay [7], in assay [8], in assay [9], in assay [10] and in [11] was “inactive” throughout. For the same molecule, the Potency result in assay [12], in [13] and in [14] was “inactive” in each case. In [1], the call was inactive.

On to `COC(=O)Nc1nc2ccc(SC(C)C)cc2[nH]1`, for which, in [15], the Potency is 0.501 µM (active).

As for `Clc1ccc(CC[C@H](Cn2ccnc2)Sc2c(Cl)cccc2Cl)cc1`, the Potency in assay [15] is 3.98 µM (active); in assay [17], 0.0126 µM (active); in assay [18], 1.26 µM (active); in assay [2] it was 0.891 µM (active); in assay [4], 6.42 µM (active); in assay [5], 6.42 µM (active). The Potency in assay [10] was 4.05 µM (active); in [11] it was 3.22 µM (active); in [12], 2.24 µM (active); in assay [13] it was 4.55 µM (active). Further, the outcome in assay [1] was inactive.

Regarding `CC(=O)OCC(=O)[C@@]12OC(C)(C)O[C@@H]1C[C@H]1[C@H]3C[C@H](F)C4=CC(=O)C=C[C@@]4(C)[C@]3(F)[C@H](O)C[C@@]12C`, the molecule was classed as inactive in assay [1]. Besides, the Potency result in [3], in assay [4], in [5], in assay [6], in [7] and in assay [8] was “inactive” throughout. Besides, the Potency entry in assay [9], in [10], in assay [11], in assay [12], in [13] and in assay [14] was “inactive” in each case.

`C[C@@H]1C[C@H](OC(=O)c2ccccc2O)CC(C)(C)C1`: the Potency in [15] was 12.6 µM (active).

With `CC1(C)O[C@@H]2C[C@H]3[C@H]4C[C@H](F)C5=CC(=O)CC[C@]5(C)[C@@H]4[C@H](O)C[C@]3(C)[C@]2(C(=O)CO)O1`, in [1], the call was inactive. In addition, the Potency entry in assay [3], in assay [4], in [5], in assay [6], in assay [8] and in assay [9] was “inactive” each time. Besides, the Potency result in assay [10], in assay [11], in [12], in [13] and in [14] was “inactive” in each case.

`Cc1onc(-c2ccccc2Cl)c1C(=O)N[C@H]1C(=O)N2[C@H]1SC(C)(C)[C@H]2C(=O)O`: in assay [1], the call was inactive. In addition, the Potency entry in assay [3], in assay [4], in [5], in [6], in [7] and in [8] was “inactive” in each case. Moreover, the Potency entry in [9], in assay [10], in assay [11], in assay [12], in [13] and in assay [14] was “inactive” each time.

For `CN[C@H]1[C@@H](O)[C@@H](NC)[C@@H]2O[C@@]3(O)C(=O)C[C@@H](C)O[C@H]3O[C@H]2[C@H]1O`, in [1], the outcome was inactive. Further, the Potency entry in [2], in [3], in assay [4], in assay [6], in assay [7] and in [8] was “inactive” each time. Besides, the Potency result in [9], in assay [10], in assay [11], in assay [12], in [13] and in [14] was “inactive” in each case.

Consider `COc1cc2nc(N3CCN(C(=O)[C@@H]4COc5ccccc5O4)CC3)nc(N)c2cc1OC`, for which the Potency entry in assay [15], in [7] and in assay [9] was “inactive” each time. The Potency in assay [2] is 7.08 µM (active); in [10], 6.75 µM (active).

Consider `COc1cc2cc3c4cc(OC)c(OC)cc4cc[n+]3c(C)c2cc1OC`, for which the Potency entry in assay [15], in [16], in assay [19] and in [20] was “inactive” each time.

Regarding `C[C@H]1CC[C@@H]2[C@@H](C)[C@H]3[C@H](C[C@H]4[C@@H]5CC=C6C[C@@H](O[C@]7(O[C@H]8O[C@@H](C)[C@@H](O)[C@@H](O)[C@@H]8O)C[C@@H](O[C@@H]8O[C@H](CO)[C@@H](O)[C@H](O)[C@@H]8O)[C@@H](O)[C@H](CO)O7)CC[C@]6(C)[C@H]5CC[C@@]34C)N2C1`, the Potency entry in assay [15], in assay [17] and in [18] was “inactive” throughout.

As to `Cn1nnnc1SCC1=C(C(=O)O)N2C(=O)[C@@H](NC(=O)[C@@H](O)c3ccccc3)[C@@H]2SC1`, in assay [1], the result was inactive. The Potency entry in assay [3], in assay [4], in assay [5], in [6], in assay [7] and in assay [8] was “inactive” in each case. For the same molecule, the Potency entry in [9], in [10], in assay [11], in [12], in assay [13] and in assay [14] was “inactive” throughout.

In the case of `CC[C@](C)(CN(C)C)OC(=O)c1ccccc1`, in assay [1], the molecule was classed as inactive. Further, the Potency entry in [2], in assay [3], in assay [4], in [6], in [7] and in assay [9] was “inactive” in each case. Moreover, the Potency entry in assay [10], in assay [13] and in [14] was “inactive” each time.

As for `CS(=O)(=O)Nc1cccc(-c2nc(Nc3ccc(F)cc3)c3ccccc3n2)c1`, the Potency in [15] is 0.794 µM (active). Further, in [20], the Potency result was “inactive”.

In the case of `c1ccc2c(c1)CCCc1cc(NCCN3CCOCC3)nnc1-2`, the Potency result in [15] and in assay [16] was “inactive” each time.

Regarding `C#C[C@@]1(O)CC[C@@H]2[C@@H]3CCC4=CC(=O)CC[C@@H]4[C@H]3CC[C@]21CC`, in assay [15], the Potency entry is “inactive”.

As for `OCCN1CCN(CCC=C2c3ccccc3Sc3ccc(Cl)cc32)CC1`, the Potency in assay [15] is 15.8 µM (active); in assay [2], 3.16 µM (active); in assay [11], 4.05 µM (active). Further, the Potency result in [16] and in assay [5] was “inactive” in each case. The molecule was called inactive in assay [1].

Take `C[C@@H]1C[C@H](OC(=O)[C@@H](O)c2ccccc2)CC(C)(C)N1C`: in assay [15], the Potency entry is “inactive”.

With `CN1CCN([C@@H](c2ccccc2)c2ccc(Cl)cc2)CC1`, the Potency entry in [15], in assay [6], in assay [9] and in [14] was “inactive” each time. The figures for the Potency in [18] and in assay [2] were 2 µM (active) and 3.16 µM (active), respectively.
